# Measurements from PubChem BioAssay (EPA / NIEHS).
# Active and inactive are the calls of the source. The calls were made as follows: active = hit-call score of the fitted dose curve at least 0.9, where 1 is the maximum; inactive = score below 0.9.
# Tests used:
# [1] = ATG_CRE_CIS: Attagene CIS-FACTORIAL HepG2 Assay for human cAMP Responsive Element (CRE) binding protein 3 (AID 2282926); conditions: HepG2 CRE cis-reporter, Attagene multiplexed mRNA; actives raise or lower the signal
# Procedure, shortened: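 HepG2 cells transiently transfected with cis-element-driven multiple reporter transcription units; CRE reporter mRNA measured 24 h after dosing by RT-PCR, 6-FAM labelling, HpaI digestion and capillary electrophoresis. Bidirectional fit versus DMSO baseline.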
# [2] = ATG_DR4_LXR_CIS: Attagene CIS-FACTORIAL HepG2 Assay for human Liver X Receptor (LXR), DR4 submotif (AID 2282929); conditions: HepG2 Attagene DR4 cis-reporter, mRNA transcription; actives raise or lower the signal
# Procedure, shortened: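 Transiently transfected HepG2 liver cells; cis-regulated reporters; 24 h dosing. RT-PCR plus CE read-out of reporter mRNA. DMSO baseline, bidirectional curve fitting.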
# [3] = ATG_AP_1_CIS: Attagene CIS-FACTORIAL HepG2 Assay for human Activator Protein 1 (AP-1) (AID 2282931); conditions: HepG2 Attagene cis-factorial AP-1 reporter mRNA; actives raise or lower the signal
# Procedure, shortened: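 We transfected HepG2 cells transiently with a set of cis-regulated reporter transcription units, dosed them for 24 h, and quantified reporter mRNA via RT-PCR and capillary electrophoresis, scoring gain or loss of signal relative to DMSO.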
# [4] = ATG_AP_2_CIS: Attagene CIS-FACTORIAL HepG2 Assay for human Activator Protein 2 (AP-2) (AID 2282932); conditions: HepG2 AP-2 cis-reporter, Attagene transcription factor profiling; actives raise or lower the signal
# Procedure, shortened: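 Step one: transient transfection of HepG2 with reporter transcription units. Step two: 24 h chemical exposure. Step three: RNA extraction, RT-PCR, labelled fragment analysis by capillary electrophoresis; DMSO serves as baseline.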
# [5] = target: Transcription factor E2F1 (Homo sapiens) (UniProt Q01094); assay: ATG_E2F_CIS: Attagene CIS-FACTORIAL HepG2 Assay for human E2F Transcription Factor 1 (AID 2282935); conditions: HepG2 Attagene cis-reporter, E2F reporter RNA transcripts; actives raise or lower the signal
# Procedure, shortened: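 Total RNA from 24 h-treated, reporter-transfected HepG2 cells undergoes DNase I treatment, oligo(dT) reverse transcription, PCR and 6-FAM primer extension before capillary electrophoresis.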
# [6] = ATG_M_61_CIS: Attagene CIS-FACTORIAL HepG2 Assay for M61 Transcription Factor (Internal Marker) (AID 2282937); conditions: HepG2 Attagene CIS-FACTORIAL M61 internal marker reporter; actives raise or lower the signal
# Procedure, shortened: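 Multiplexed reporter mRNA assay, HepG2 human hepatoma cells, 24 h treatment. Signal: FAM-labelled, HpaI-digested RT-PCR fragments by CE. Fit: bidirectional, baseline DMSO.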
# [7] = ATG_EGR_CIS: Attagene CIS-FACTORIAL HepG2 Assay for human Early Growth Response 1 (EGR1) (AID 2282938); conditions: HepG2 Attagene CIS-FACTORIAL EGR reporter mRNA; actives raise or lower the signal
# Procedure, shortened: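 Multiplexed cis-reporter system in human hepatoma HepG2 cells, transiently transfected. Cells are dosed for 24 h; reporter transcripts are amplified, fluorescently tagged and sized by capillary electrophoresis, with DMSO as negative control.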
# [8] = ATG_M_19_CIS: Attagene CIS-FACTORIAL HepG2 Assay for M19 Transcription Factor (Internal Marker) (AID 2282939); conditions: HepG2 Attagene CIS-FACTORIAL M19 internal marker reporter; actives raise or lower the signal
# Procedure, shortened: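 Transfect HepG2 with MRTU reporter library → dose chemical, 24 h → isolate total RNA, reverse-transcribe with oligo(dT) → PCR, 6-FAM label, HpaI cut (2 h, 37 C) → capillary electrophoresis. Bidirectional fit vs DMSO.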
# [9] = ATG_Ets_CIS: Attagene CIS-FACTORIAL HepG2 Assay for human Erythroblast Transformation Specific (ETS) (AID 2282941); conditions: HepG2 ETS cis-reporter transcription, actives raise or lower the signal
# Procedure, shortened: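 After transient cis-reporter transfection, HepG2 cells receive test chemical for 24 h. Reporter mRNA levels, measured by RT-PCR and capillary electrophoresis fluorescence, are analysed bidirectionally relative to the DMSO baseline.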
# [10] = target: Hepatocyte nuclear factor 3-beta (Homo sapiens) (UniProt Q9Y261); assay: ATG_FoxA2_CIS: Attagene CIS-FACTORIAL HepG2 Assay for human Forkhead box A2 (FOXA2) (AID 2282942); conditions: HepG2 cis-reporter transcription factor activity, 24 h; actives raise or lower the signal
# Procedure, shortened: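 Multiplexed cis-element reporter assay in transiently transfected HepG2. Twenty-four hours post-dosing, RNA was reverse-transcribed, amplified, FAM-labelled, HpaI-digested and separated by CE. Activity gain or loss relative to DMSO.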
# [11] = ATG_GATA_CIS: Attagene CIS-FACTORIAL HepG2 Assay for human GATA Binding Protein (AID 2282944); conditions: HepG2 GATA cis-element reporter, Attagene multiplex mRNA; actives raise or lower the signal
# Procedure, shortened: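 Transient MRTU transfection, HepG2, 24 h compound exposure. Total RNA → oligo(dT) RT → PCR → 6-FAM primer extension → HpaI cut → CE. Bidirectional fit vs DMSO.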
# [12] = ATG_GLI_CIS: Attagene CIS-FACTORIAL HepG2 Assay for human Zinc Finger Protein GLI1 (AID 2282945); conditions: HepG2, Attagene cis-factorial reporter mRNA, GLI element; actives raise or lower the signal
# Procedure, shortened: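 Bidirectional curve fits relative to DMSO, using reporter mRNA levels from RT-PCR plus capillary electrophoresis. Cells were HepG2 transiently carrying cis-regulated reporter constructs, harvested 24 h after dosing.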
# [13] = ATG_ISRE_CIS: Attagene CIS-FACTORIAL HepG2 Assay for human Interferon Regulatory Factor 1 (IRF1) binding to an Interferon-Stimulated Response Element (ISRE) (AID 2282948); conditions: HepG2 ISRE cis-reporter (Attagene), mRNA transcription readout; actives raise or lower the signal
# Procedure, shortened: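 Quantitation relies on labelled RT-PCR fragments separated by capillary electrophoresis. Human HepG2 cells bearing cis-promoter reporter constructs were treated 24 h; DMSO served as baseline for bidirectional fitting.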
# [14] = ATG_M_32_CIS: Attagene CIS-FACTORIAL HepG2 Assay for M32 Transcription Factor (Internal Marker) (AID 2282949); conditions: HepG2 Attagene cis-factorial M32 reporter, mRNA; actives raise or lower the signal;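 also: background control marker of the multiplexed CIS panel rather than a real target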
# Procedure, shortened: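 Internal background marker read-out: RT-PCR/capillary electrophoresis fluorescence of reporter transcripts from transiently transfected HepG2 cells after 24 h chemical exposure. Activity fitted bidirectionally relative to DMSO negative control.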
# [15] = ATG_M_06_CIS: Attagene CIS-FACTORIAL HepG2 Assay for M06 Transcription Factor (Internal Marker) (AID 2282950); conditions: HepG2 Attagene CIS-FACTORIAL M06 internal marker reporter; actives raise or lower the signal
# Procedure, shortened: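 Read-out is fluorescence of labelled reporter cDNA fragments resolved by capillary electrophoresis after RT-PCR. Cells: HepG2 carrying transfected cis-promoter reporter units, treated 24 h. Gain or loss of signal fitted relative to DMSO.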
# [16] = ATG_MRE_CIS: Attagene CIS-FACTORIAL HepG2 Assay for human Metal Responsive Element (MRE) (AID 2282954); conditions: HepG2 MRE cis-reporter transcription, Attagene multiplex; actives raise or lower the signal
# Procedure, shortened: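 After a 24 h chemical exposure, transiently transfected HepG2 cells yield RNA whose reporter sequences are amplified, FAM-labelled and sized by capillary electrophoresis. Curves are fitted bidirectionally relative to DMSO.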
# [17] = target: Paired box protein Pax-6 (Homo sapiens) (UniProt P26367); assay: ATG_Pax6_CIS: Attagene CIS-FACTORIAL HepG2 Assay for human Paired Box 6 (PAX6) (AID 2282956); conditions: HepG2 CIS-FACTORIAL PAX6 reporter transcription, RNA readout; actives raise or lower the signal
# Procedure, shortened: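 After twenty-four hours of chemical exposure, transfected HepG2 cells are harvested for RNA. Cis-promoter reporter transcripts are amplified, fluorescently labelled and sized by capillary electrophoresis, with gain and loss of signal scored against DMSO.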
# [18] = ATG_PXRE_CIS: Attagene CIS-FACTORIAL HepG2 Assay for human Pregnane X Receptor Element (PXRE) (AID 2282957); conditions: HepG2 Attagene CIS-FACTORIAL PXRE reporter, mRNA; actives raise or lower the signal
# Procedure, shortened: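 HepG2 cells transiently transfected with cis-element-driven multiplexed reporter units; after 24 h chemical exposure, reporter mRNA measured by RT-PCR, 6-FAM labelling, HpaI digestion and capillary electrophoresis. Bidirectional fitting relative to DMSO.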
# [19] = target: Transcription factor Sp1 (Homo sapiens) (UniProt P08047); assay: ATG_Sp1_CIS: Attagene CIS-FACTORIAL HepG2 Assay for human Specificity Protein 1 (Sp1) (AID 2282961); conditions: HepG2 Sp1 cis-reporter transcription, actives raise or lower the signal
# Procedure, shortened: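 Chemicals are dosed onto HepG2 cells transfected with multiple cis-promoter reporter constructs, and after 24 h reporter RNA is reverse-transcribed, PCR-amplified and resolved by capillary electrophoresis for fluorescence quantitation; activity is scored up or down against DMSO.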
# [20] = target: Signal transducer and activator of transcription 3 (Homo sapiens) (UniProt P40763); assay: ATG_STAT3_CIS: Attagene CIS-FACTORIAL HepG2 Assay for human Signal Transducer and Activator of Transcription 3 (STAT3) (AID 2282963); conditions: HepG2, Attagene cis-factorial STAT3 reporter transcription; actives raise or lower the signal
# Procedure, shortened: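 After a 24 h compound incubation, total RNA from MRTU-transfected HepG2 cells was converted to cDNA and reporter sequences PCR-amplified, labelled and profiled by capillary electrophoresis. Gain and loss of signal were referenced to DMSO.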
# Hepatocyte nuclear factor 3-beta (Homo sapiens), sequence (Q9Y261 whole entry, looked up): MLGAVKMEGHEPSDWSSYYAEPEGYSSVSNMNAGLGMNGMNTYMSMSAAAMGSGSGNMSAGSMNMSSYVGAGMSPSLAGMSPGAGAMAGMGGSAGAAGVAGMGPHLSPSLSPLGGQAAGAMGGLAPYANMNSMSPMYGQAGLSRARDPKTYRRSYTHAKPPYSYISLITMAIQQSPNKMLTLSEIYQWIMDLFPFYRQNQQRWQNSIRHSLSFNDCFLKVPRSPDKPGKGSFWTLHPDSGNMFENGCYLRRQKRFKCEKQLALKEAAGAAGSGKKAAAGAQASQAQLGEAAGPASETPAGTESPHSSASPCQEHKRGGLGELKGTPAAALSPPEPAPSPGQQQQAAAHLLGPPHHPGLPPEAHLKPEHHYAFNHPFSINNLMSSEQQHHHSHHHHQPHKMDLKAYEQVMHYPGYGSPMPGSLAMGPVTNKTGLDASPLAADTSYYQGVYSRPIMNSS
# Signal transducer and activator of transcription 3 (Homo sapiens), sequence (P40763 whole entry, looked up): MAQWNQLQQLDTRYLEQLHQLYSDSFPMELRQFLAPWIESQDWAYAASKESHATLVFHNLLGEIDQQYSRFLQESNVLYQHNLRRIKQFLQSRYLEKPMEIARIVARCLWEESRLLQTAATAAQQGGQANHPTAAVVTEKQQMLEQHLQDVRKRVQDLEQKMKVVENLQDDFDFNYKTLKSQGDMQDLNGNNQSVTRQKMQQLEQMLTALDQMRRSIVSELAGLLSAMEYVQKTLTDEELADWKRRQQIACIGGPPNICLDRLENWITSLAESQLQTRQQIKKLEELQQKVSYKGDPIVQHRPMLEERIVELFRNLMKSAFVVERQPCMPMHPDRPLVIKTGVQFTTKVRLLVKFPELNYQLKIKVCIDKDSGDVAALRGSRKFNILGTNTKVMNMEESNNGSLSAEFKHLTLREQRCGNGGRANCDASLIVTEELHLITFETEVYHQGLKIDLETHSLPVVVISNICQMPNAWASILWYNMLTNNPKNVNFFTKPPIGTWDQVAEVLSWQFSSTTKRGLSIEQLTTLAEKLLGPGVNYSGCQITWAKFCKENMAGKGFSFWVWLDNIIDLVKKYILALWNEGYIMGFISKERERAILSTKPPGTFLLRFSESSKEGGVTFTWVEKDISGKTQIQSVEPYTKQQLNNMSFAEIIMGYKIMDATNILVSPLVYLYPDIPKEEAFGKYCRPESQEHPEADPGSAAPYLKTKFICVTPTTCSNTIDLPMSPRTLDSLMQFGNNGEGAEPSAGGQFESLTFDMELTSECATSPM
# Paired box protein Pax-6 (Homo sapiens), sequence (P26367 whole entry, looked up): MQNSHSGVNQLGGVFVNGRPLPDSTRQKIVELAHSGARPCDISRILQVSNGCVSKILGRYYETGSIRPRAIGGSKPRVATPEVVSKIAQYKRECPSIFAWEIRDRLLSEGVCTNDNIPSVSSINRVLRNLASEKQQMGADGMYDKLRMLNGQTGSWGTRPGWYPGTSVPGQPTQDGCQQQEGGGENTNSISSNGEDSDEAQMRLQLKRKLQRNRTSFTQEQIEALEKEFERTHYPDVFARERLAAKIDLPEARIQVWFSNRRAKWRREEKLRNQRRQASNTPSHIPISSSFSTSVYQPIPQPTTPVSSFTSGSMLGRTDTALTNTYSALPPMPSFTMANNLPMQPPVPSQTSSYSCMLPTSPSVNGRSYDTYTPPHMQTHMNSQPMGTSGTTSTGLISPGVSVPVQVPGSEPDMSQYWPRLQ
# Transcription factor Sp1 (Homo sapiens), sequence (P08047 whole entry, looked up): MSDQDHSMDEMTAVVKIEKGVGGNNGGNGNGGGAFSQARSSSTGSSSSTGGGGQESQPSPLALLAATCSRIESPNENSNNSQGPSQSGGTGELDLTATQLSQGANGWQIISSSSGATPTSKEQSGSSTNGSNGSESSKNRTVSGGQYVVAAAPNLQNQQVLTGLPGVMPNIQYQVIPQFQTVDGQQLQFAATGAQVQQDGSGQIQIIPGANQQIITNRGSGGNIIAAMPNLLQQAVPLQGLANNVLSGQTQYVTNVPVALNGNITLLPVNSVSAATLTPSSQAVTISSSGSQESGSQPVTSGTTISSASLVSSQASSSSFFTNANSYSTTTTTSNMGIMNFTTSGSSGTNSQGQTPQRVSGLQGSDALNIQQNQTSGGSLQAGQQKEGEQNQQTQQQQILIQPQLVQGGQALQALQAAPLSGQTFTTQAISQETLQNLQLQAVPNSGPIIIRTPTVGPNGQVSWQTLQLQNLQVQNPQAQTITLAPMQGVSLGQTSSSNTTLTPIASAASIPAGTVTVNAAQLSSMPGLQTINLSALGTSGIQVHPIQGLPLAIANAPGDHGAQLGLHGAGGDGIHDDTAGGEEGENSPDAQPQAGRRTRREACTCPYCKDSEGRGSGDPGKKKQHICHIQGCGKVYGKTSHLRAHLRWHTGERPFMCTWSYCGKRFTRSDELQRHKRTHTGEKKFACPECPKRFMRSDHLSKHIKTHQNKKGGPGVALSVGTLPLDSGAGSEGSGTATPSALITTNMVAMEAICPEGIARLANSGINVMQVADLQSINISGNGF
# Transcription factor E2F1 (Homo sapiens), sequence (Q01094 whole entry, looked up): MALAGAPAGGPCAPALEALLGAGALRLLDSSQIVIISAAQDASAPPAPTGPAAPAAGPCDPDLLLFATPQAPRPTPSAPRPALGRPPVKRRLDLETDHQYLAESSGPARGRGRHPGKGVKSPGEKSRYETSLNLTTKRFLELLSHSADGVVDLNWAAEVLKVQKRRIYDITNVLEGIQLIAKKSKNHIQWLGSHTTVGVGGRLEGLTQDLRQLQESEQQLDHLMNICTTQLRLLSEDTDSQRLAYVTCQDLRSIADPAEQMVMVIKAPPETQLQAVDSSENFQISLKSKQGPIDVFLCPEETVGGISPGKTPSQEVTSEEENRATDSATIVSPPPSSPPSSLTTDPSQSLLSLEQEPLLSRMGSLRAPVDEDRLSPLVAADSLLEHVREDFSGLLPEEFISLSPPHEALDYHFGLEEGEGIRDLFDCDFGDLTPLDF
smiles,measurement,setting,value
c1ccc(Nc2ccc3ccccc3c2)cc1,outcome,[1],inactive
same,AC50,[2],20.6 µM (active)
same,AC50,[3],115 µM (active)
same,outcome,[4],inactive
same,outcome,[5],inactive
same,outcome,[6],inactive
same,outcome,[7],inactive
same,outcome,[8],inactive
same,outcome,[9],inactive
same,outcome,[10],inactive
same,outcome,[11],inactive
same,outcome,[12],inactive
same,outcome,[13],inactive
same,outcome,[14],inactive
same,outcome,[15],inactive
same,outcome,[16],inactive
same,outcome,[17],inactive
same,AC50,[18],10.3 µM (active)
same,outcome,[19],inactive
same,outcome,[20],inactive
CCOC(=O)NC(=S)Nc1ccccc1NC(=S)NC(=O)OCC,outcome,[1],inactive
same,outcome,[2],inactive
same,outcome,[3],inactive
same,outcome,[4],inactive
same,outcome,[5],inactive
same,outcome,[6],inactive
same,outcome,[7],inactive
same,outcome,[8],inactive
same,outcome,[9],inactive
same,outcome,[10],inactive
same,outcome,[11],inactive
same,outcome,[12],inactive
same,outcome,[13],inactive
same,outcome,[14],inactive
same,outcome,[15],inactive
same,outcome,[16],inactive
same,outcome,[17],inactive
same,AC50,[18],1.68 µM (active)
same,outcome,[19],inactive
same,outcome,[20],inactive
